# How the values were obtained:
# Test in all cases: pooled miR-30 sensor sort-seq; sequence = guide strand
# Conditions in all cases: shRNA
# [1] = target: GPKOW
# [2] = target: GPR123
# [3] = target: GPR137
# [4] = target: GPR3
# [5] = target: GPR89B
# [6] = target: GPS1
# [7] = target: GRHL3
# [8] = target: GYG1
# [9] = target: H2AFZ
# [10] = target: GUCY2F
# [11] = target: GTF2H5
# [12] = target: HBQ1
# [13] = target: HDHD2
# [14] = target: HHATL
# [15] = target: HERC3
# [16] = target: HERC1
# [17] = target: HEPH
# [18] = target: HES7
# Also: reference of the scale not given here.
sequence,measurement,setting,value
TTCACTACTTGATTGAAGGTGC,sensor-assay potency score (higher = more potent),[1],0.973
TTCTAGCAATTTACCCTTGGGC,sensor-assay potency score (higher = more potent),[2],-1.05
TGTAGAATAGTGCAGCACGATG,sensor-assay potency score (higher = more potent),[2],-1.66
ATGACGAACAGGGAGTCGCTCA,sensor-assay potency score (higher = more potent),[3],-1.35
TCATTCACCAGGTCCGCCTGGT,sensor-assay potency score (higher = more potent),[3],0.279
TCTGAGTAGAACACTGACCACC,sensor-assay potency score (higher = more potent),[4],-0.825
TCAGCTACCATAGACATCTCTT,sensor-assay potency score (higher = more potent),[5],0.143
TACCATAGACATCTCTTGCCCC,sensor-assay potency score (higher = more potent),[5],0.0271
TCCAGCTCCAAGAACAACTTGA,sensor-assay potency score (higher = more potent),[6],-0.994
TAGGTCGTCTCATTGCCCCTGA,sensor-assay potency score (higher = more potent),[7],0.415
TTACTGTACACAGAAAACTGGT,sensor-assay potency score (higher = more potent),[8],-0.292
ATAATGTCTGTACAAAACCAAA,sensor-assay potency score (higher = more potent),[9],-1.91
TTGGTCGTTGTTCTGCAGCCTC,sensor-assay potency score (higher = more potent),[10],-0.834
TTGAAGAATTGTAACAGTGCTG,sensor-assay potency score (higher = more potent),[10],0.627
TCTGCTATTACAAAGACGTGAG,sensor-assay potency score (higher = more potent),[11],0.353
TGAATGATGAACTTCTTCCCCA,sensor-assay potency score (higher = more potent),[11],-0.103
TAGATGGTTCCAAACAACGGTG,sensor-assay potency score (higher = more potent),[10],-1.15
TAATATTGGTCTTCTTCCCTTT,sensor-assay potency score (higher = more potent),[10],-0.067
TTCTGCTATTACAAAGACGTGA,sensor-assay potency score (higher = more potent),[11],-0.0161
TAATCTGGAAGCTTACACTGGC,sensor-assay potency score (higher = more potent),[10],0.71
TTGAAGCAGAGGTAAAACGTTG,sensor-assay potency score (higher = more potent),[8],-0.811
TAGATTTTAGGTGTCGATGAAT,sensor-assay potency score (higher = more potent),[9],-1.16
TTAATATCTTGAGTTTCCCTTA,sensor-assay potency score (higher = more potent),[8],-0.312
TTTCACATCTTGATTTGTCAGT,sensor-assay potency score (higher = more potent),[10],-0.489
TTGAACTTATCCACCAGAGTGG,sensor-assay potency score (higher = more potent),[9],-0.27
TTGCTCAGAAGCAAGATGCAAC,sensor-assay potency score (higher = more potent),[8],-0.936
TTCCATTTCCATTTGAATCTGT,sensor-assay potency score (higher = more potent),[10],0.512
TTTAAGAACTGATACAGCCATC,sensor-assay potency score (higher = more potent),[8],-1.1
TAAACTTCCAACTTGCTCAAAT,sensor-assay potency score (higher = more potent),[9],-0.831
TTATAAAGTAAGCAAATCCATT,sensor-assay potency score (higher = more potent),[10],-1.1
TTTAATGAAAACCTCTAGCAAC,sensor-assay potency score (higher = more potent),[8],-1.05
TTAGGTGTCGATGAATACGGCC,sensor-assay potency score (higher = more potent),[9],-0.494
TTTGTCTTGGCCTTTCCGGAGT,sensor-assay potency score (higher = more potent),[9],-0.897
TACTGTGTAAGCGACCAGCAGT,sensor-assay potency score (higher = more potent),[8],-0.399
TTTACCTTTAAGTCTTTTGATG,sensor-assay potency score (higher = more potent),[9],-0.972
TAACAGACTTTTCTCAACCCAG,sensor-assay potency score (higher = more potent),[8],-0.49
TTAATTCACCCACTCGCTCCTG,sensor-assay potency score (higher = more potent),[11],-0.542
TAACCATCAGAGAACACACTGC,sensor-assay potency score (higher = more potent),[8],0.344
TTTGAAGCCACAGTAACACTTA,sensor-assay potency score (higher = more potent),[9],0.62
TTGAATTGTAGATGGTTCCAAA,sensor-assay potency score (higher = more potent),[10],-0.33
AATGATGAACTTCTTCCCCAGG,sensor-assay potency score (higher = more potent),[11],-1.25
TACAGAACTGAACAAAAGCATT,sensor-assay potency score (higher = more potent),[8],-1.48
TGAAGAATTGTAACAGTGCTGA,sensor-assay potency score (higher = more potent),[10],-0.218
TAAATTGAATTGTAGATGGTTC,sensor-assay potency score (higher = more potent),[10],-0.461
TAATGGTCAACACTGCATCATA,sensor-assay potency score (higher = more potent),[10],-1.31
TTTAGGTGTCGATGAATACGGC,sensor-assay potency score (higher = more potent),[9],-0.619
TTAAACTTCCAACTTGCTCAAA,sensor-assay potency score (higher = more potent),[9],-1
TAGCAAGTTGCAAGTGACGAGG,sensor-assay potency score (higher = more potent),[9],-0.877
TCTAGCAACTGTAACAGACTTT,sensor-assay potency score (higher = more potent),[8],-0.0429
TTACATATGAGCAGGTGTCTTT,sensor-assay potency score (higher = more potent),[8],-0.417
TTACCAGCAGGCAGTGGCCCAG,sensor-assay potency score (higher = more potent),[12],-1.7
AAGTAGGTCTTCGTGGCGGGGA,sensor-assay potency score (higher = more potent),[12],-0.359
TAACAGGTCTTGCTTGCTCTCT,sensor-assay potency score (higher = more potent),[13],-0.886
TCAACTAGCAGCATGGGTCTGA,sensor-assay potency score (higher = more potent),[13],0.908
TAGAGTGCGGTGATGCACTTGG,sensor-assay potency score (higher = more potent),[14],0.641
TTCAGCTTTTGTATTAACCTGG,sensor-assay potency score (higher = more potent),[15],0.299
TTTACATTGAGTAACTTCTTGT,sensor-assay potency score (higher = more potent),[15],-0.154
TTGTCCATGTCGATTGAGCGGC,sensor-assay potency score (higher = more potent),[16],-0.831
TATAGTAGATTCTTGCAGCTTG,sensor-assay potency score (higher = more potent),[17],0.849
TCCGCTTTCTCCAGCTTCGGGT,sensor-assay potency score (higher = more potent),[18],-1.29

# — the OligoGym collection
